From the supplement of paper PMC11624193, “Coupling cellular drug-target engagement to downstream pharmacology with CeTEAM” (Nature Communications, 2024)
Structures can show the parent of a compound that is named as a salt. Unmarked numbers belong to inactive results.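 How the source made its calls: active = log2 fold change beyond 2 SD from the library mean after excluding viability outliers; inactive = within 2 SD.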

Molecular target: PARP1 L713F-nLuc biosensor (HCT116) (UniProt P09874)
Experiment: PARP1 L713F-nLuc/akaLuc ratio relative to DMSO control (biosensor stabilization) (fold change); higher = more PARP1 biosensor stabilization (target engagement / stabilizer), active = hit call of the paper
Conditions: stock concentration (mM; final µM = stock mM x 1): 10; 24 h

PARP1 L713F-nLuc biosensor (HCT116), sequence (P09874 whole entry L713F, looked up): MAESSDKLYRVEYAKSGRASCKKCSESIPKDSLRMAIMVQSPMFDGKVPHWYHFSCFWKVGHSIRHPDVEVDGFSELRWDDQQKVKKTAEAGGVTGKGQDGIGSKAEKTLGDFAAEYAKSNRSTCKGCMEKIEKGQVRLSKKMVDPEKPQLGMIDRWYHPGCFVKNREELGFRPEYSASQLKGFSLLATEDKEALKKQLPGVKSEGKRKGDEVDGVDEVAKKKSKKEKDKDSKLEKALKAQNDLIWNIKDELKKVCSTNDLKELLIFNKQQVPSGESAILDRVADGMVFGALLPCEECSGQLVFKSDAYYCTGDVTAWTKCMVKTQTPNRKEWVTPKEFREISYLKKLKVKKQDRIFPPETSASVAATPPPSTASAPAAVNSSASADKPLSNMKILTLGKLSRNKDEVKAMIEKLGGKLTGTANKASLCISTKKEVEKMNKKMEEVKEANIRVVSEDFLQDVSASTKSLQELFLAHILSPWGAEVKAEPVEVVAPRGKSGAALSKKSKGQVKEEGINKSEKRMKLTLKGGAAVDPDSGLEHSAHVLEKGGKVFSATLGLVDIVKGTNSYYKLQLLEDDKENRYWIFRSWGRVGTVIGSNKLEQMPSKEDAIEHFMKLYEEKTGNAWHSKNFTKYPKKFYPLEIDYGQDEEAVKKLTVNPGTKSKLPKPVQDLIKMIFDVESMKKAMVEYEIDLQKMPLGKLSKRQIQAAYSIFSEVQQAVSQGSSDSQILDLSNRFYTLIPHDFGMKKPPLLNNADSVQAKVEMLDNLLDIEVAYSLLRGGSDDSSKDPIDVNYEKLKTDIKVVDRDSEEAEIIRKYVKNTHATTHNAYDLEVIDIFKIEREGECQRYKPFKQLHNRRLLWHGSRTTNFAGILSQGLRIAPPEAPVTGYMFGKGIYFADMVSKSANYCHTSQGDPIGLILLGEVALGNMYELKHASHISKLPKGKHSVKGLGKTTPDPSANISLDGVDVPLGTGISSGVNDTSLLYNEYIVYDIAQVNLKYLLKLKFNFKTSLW

| SMILES | PARP1 L713F-nLuc/akaLuc ratio |
| --- | --- |
| CCN1CCN(C(=O)Cc2ccc(Nc3ncc(F)c(Nc4ccc(C(=O)Nc5ccccc5Cl)cc4)n3)cc2)CC1 | 1.15 |
| CC(O)(CS(=O)(=O)c1ccc(F)cc1)C(=O)Nc1ccc(C#N)c(C(F)(F)F)c1 (stereo not drawn) [Bicalutamide] | 0.786 |
| Cc1cc(O)cc(C)c1C=C1C(=O)N(Cc2ccccc2)C(=O)N(Cc2ccccc2)C1=O | 1.52 |
| NCCCNCCSP(=O)(O)O [Amifostine] | 1.22 |
| CCc1c(C(=O)C(N)=O)c2c(OCC(=O)O)cccc2n1Cc1ccccc1 | 0.845 |
| COc1ccc2c(c[n+](C)c3c4cc5c(cc4ccc23)OCO5)c1OC [Chelerythrine (chloride)] | 0.843 |
| COCC1(CO)C(=O)C2CCN1CC2 (stereo not drawn) | 1.09 |
| N[C@@H](CNC(=O)C(=O)O)C(=O)O [Dencichine] | 1.45 |
| CN(C)NC(=O)CCC(=O)O [Daminozide] | 0.786 |
| O=C(O)CNC(=O)C1C(=O)N(C2CCCCC2)C(=O)N(C2CCCCC2)C1=O [Daprodustat] | 0.831 |
| C/C=C(/C)C(=O)O[C@H]1[C@@H]2[C@H](C)C(=O)O[C@@H]2C[C@@H](C)[C@@H]2C=CC(=O)[C@]21C [Brevilin A] | 1.47 |
| COc1ccc2c(c1)C(c1ccc(Cl)cc1)=N[C@@H](CC(=O)O)c1nnc(C)n1-2 [I-BET762 carboxylic acid] | 0.834 |
| CC[C@@]1(O)C(=O)OCc2c1cc1n(c2=O)Cc2cc3ccccc3nc2-1 [Camptothecin] | 0.495 |
| CC[C@@H](C(N)=O)N1CCCC1=O [Levetiracetam] | 1.19 |
| O=C(O)CNC(=O)c1c(O)c2ccccc2n(Cc2ccccc2)c1=O | 1.76 |
| c1cncc(C2Nc3ccccc3-n3cccc32)c1 (stereo not drawn) | 0.887 |
| O=C(NO)c1cnc(NC2(c3ccccc3)CCC(F)(F)CC2)nc1 | 5.69 (active) |

| SMILES | PARP1 L713F-nLuc/akaLuc ratio |
| --- | --- |
| COc1cc(C)[nH]c(=O)c1CNC(=O)c1c(C)n([C@H](C)C2CCOCC2)c2ccccc12 | 0.857 |
| CC(=O)O[C@H]1[C@H]2[C@@H](OC(=O)Cc3ccccc3)[C@@H](C)C[C@]2(OC(C)=O)C(=O)/C(C)=C/[C@@H]2[C@H](CC[C@@]13CO3)C2(C)C [Euphorbiasteroid] | 0.646 |
| CC[C@@H](C(=O)[C@@H](C)[C@@H](O)[C@H](C)[C@@H]1O[C@@H]([C@@H](CC)C(=O)O)CC[C@@H]1C)[C@H]1O[C@]2(C=C[C@@H](O)[C@]3(CC[C@@](C)([C@H]4CC[C@](O)(CC)[C@H](C)O4)O3)O2)[C@H](C)C[C@@H]1C [Salinomycin (from Streptomyces albus)] | 0.553 |
| COc1cc(C(=O)N2CC[C@@H](O)[C@@H](N)C2)cc2nc(-c3cc4ccccc4n3CC3CC3)n(C)c12 [GSK484 (hydrochloride)] | 1.09 |
| C[C@@H]1C(=O)O[C@H]2[C@H](O)[C@@]34O[C@@H]5OC(=O)[C@H](O)[C@@]56[C@H](C(C)(C)C)[C@H](O)C(OC3=O)[C@]64[C@@]12O (stereo partly drawn) [Ginkgolide C] | 0.961 |
| CCCC(=O)O[C@@H]1[C@@H](C)[C@@]2(O)[C@@H](C=C(CO)C[C@]3(O)C(=O)C(C)=C[C@@H]23)[C@@H]2C(C)(C)[C@]12OC(=O)CCC [Phorbol 12,13-dibutyrate] | 1.36 |
| Cn1cc(C2=C(c3cn(C4CCN(Cc5ccccn5)CC4)c4ccccc34)C(=O)NC2=O)c2ccccc21 | 1.12 |
| CC(C)=CCCC1=CC(=O)c2c(O)ccc(O)c2C1=O [Deoxyshikonin] | 0.834 |
| COc1c2c3c4c(c(OC)c(=O)c5c(O)cc(OC)c(c6c(OC)cc(O)c(c1=O)c63)c54)[C@@H](C(C)=O)[C@@](C)(O)C2 [Hypocrellin A] | 0.849 |
| Cn1cc(C2=C(c3cn(C4CCN(Cc5ccccn5)CC4)c4ccccc34)C(=O)NC2=O)c2ccccc21 [Enzastaurin] | 0.72 |
| CCC1(c2ccc(N)cc2)CCC(=O)NC1=O (stereo not drawn) [Aminoglutethimide] | 0.862 |
| c1ccc([C@@H]2C[C@H]2NC2CCNCC2)cc1 [GSK-LSD1 (dihydrochloride)] | 0.955 |
| O=C(NO)c1cnc(NC2(c3cccc(F)c3)CCCCC2)nc1 | 0.756 |
| C[C@H](CCC(=O)O)C[C@H](C)C[C@H](C)C(=O)/C=C(\O)[C@H](C)C[C@H](C)C/C=C/[C@@H](C)[C@@H](O)[C@@H](C)[C@@H](O)C[C@@H]1CC[C@@](C)([C@H]2CC[C@@](C)([C@@H](C)O)O2)O1 [Ionomycin (calcium)] | 0.727 |
| Clc1ccc2c(N3CCNCC3)ccnc2c1 [7-Chloro-4-(piperazin-1-yl)quinoline] | 0.933 |
| C=C1C[C@@H]2[C@H](CC[C@]3(C)C(=O)CC[C@@H]23)[C@@]2(C)C=CC(=O)C=C12 [Exemestane] | 1 |
